Earlier results, collected in PubChem BioAssay AID977608.
Out of some 4,300 compounds screened, about 4,300 (100%) were called active. Cut-off not given; nearly all actives show IC50 up to about 1400 µM. The set was probably picked from earlier hits. The list shows a part of the results. *1 amine or outer side, *2 acyl side, *3 side chain or, on linkers, in order; H or OH if unused. Where a SMILES comes first, the peptide text is derived from it. Side-chain parts run from the residue outwards. [ ]: non-standard residue; d: D form. The star is where a group is joined. N(2S-amino-4-Me-pentyl)Phe = CC(C)C[C@@H](CN([C@@H](Cc1ccccc1)C(=O)[*:2])[*:1])N[*:3]; Orn(CH(NH2)2) = NC(N)NCCC[C@H](N)C(=O)O; X1 = CC(N)NCCC[C@H](N)C(=O)*; Nle = CCCC[C@H](N)C(=O)O

Experiment: literature IC50 values for PDB complexes, PDB-derived complexes (AID 977608)
Conditions: PDB protein-ligand complexes

CCC(=O)Nc1ccc(OC)c(Nc2ncc(Cl)c(-c3c[nH]c4ccccc34)n2)c1
IC50 (protein: Epidermal growth factor receptor, PDB entry 4li5): 0.55 µM (active)

COc1ccc2c(c1OC)CN(C)c1c-2ccc2cc3c(cc12)OCO3
IC50 (protein: Chitinase A(W275G mutant), PDB entry 3as1): 95 µM (active)

c1ccc(-c2nc(-n3cnnc3)c3ccccc3n2)cc1
IC50 (protein: 3-OXOACYL-[ACYL-CARRIER-PROTEIN] REDUCTASE FABG, PDB entry 4bnu): 0.02 µM (active)

Ac-NSNAIKN-NH2
IC50 (protein: Low-density lipoprotein receptor-related protein 6, PDB entry 3soq): 27 µM (active)

CC[C@H](C)[C@H](NC(=O)[C@H](CCC(=O)O)NC(=O)[C@H](C)NC(C)=O)C(=O)N[C@H](CO)CCCCN
IC50 (protein: Streptopain, PDB entry 4d8i): 0.205 µM (active)

CCNC(=O)c1ccc(C(=O)NCCC2CCN(c3ncnc4cc(C(N)=O)sc34)CC2)s1
IC50 (protein: NAD-dependent protein deacetylase sirtuin-3, mitochondrial, PDB entry 4jsr): 0.004 µM (active)

Nc1nc(NC2CCCCC2)sc1C(O)c1ccc2ccccc2c1 (configuration not stated)
IC50 (protein: Cyclin-dependent kinase 2, PDB entry 3rah): 0.012 µM (active)

Nc1nc(NC2CCCCC2)sc1C(O)c1cccc([N+](=O)[O-])c1 (configuration not stated)
IC50 (protein: Cyclin-dependent kinase 2, PDB entry 3r9n): 1.4 µM (active)

Cc1ccc([N+](=O)[O-])c(Oc2ccc(C[C@@H](N)[C@H](N)O)cc2)c1
IC50 (protein: inducible nitric oxide synthase (iNOS), PDB entry 4ux6): 1.2 µM (active)

C[C@H](NC(=O)CN1CCc2cccc3c2[C@@H]1CN[C@@H]3O)C(=O)N1CCC(c2ccc(F)cc2)CC1
IC50 (protein: Poly [ADP-ribose] polymerase 1, PDB entry 4hhz): 0.019 µM (active)

C=C(C)[C@H](O)[C@H](CC(C)C)NC(=O)[C@H](CCC(=O)N(C)C)NC(=O)[C@@H](NC(=O)CCCCC)C(C)C
IC50 (protein: yeast 20S proteasome, PDB entry 4hnp): 0.165 µM (active)

O[P+](O)(O)C(CNC1CCCCC1)[P+](O)(O)O
IC50 (protein: Farnesyl pyrophosphate synthase, PDB entry 4dzw): 0.013 µM (active)

CN1C(=O)C[C@@](C)(c2cccc(NC(=O)c3ccc(OCC(F)(F)F)cn3)c2)NC1N (some centres not stated)
IC50 (protein: BETA-SECRETASE 1, PDB entry 3zov): 0.06 µM (active) | IC50 (protein: BETA-SECRETASE 2, PDB entry 3zki): 1.2 µM (active)

C/C=C1\NC(=O)[C@@H](NC(=O)[C@H](CCC(N)=O)NC(=O)CCCCC)[C@@H](C)O[C@@H](O)[C@H](C(C)C)N[C@H](O)[C@H](Cc2ccc(O)cc2)N(C)[C@@H](O)[C@H](Cc2ccccc2)N2[C@H](O)CC[C@H](NC1=O)[C@@H]2O
IC50 (protein: Chymotrypsin-like elastase family member 1, PDB entry 4gvu): 0.03 µM (active)

CC(C)CC(=O)CCC(=O)N1CCN(Cc2cc3nc(-c4cccc5[nH]ncc45)nc(N4CCOCC4)c3s2)CC1
IC50 (protein: PHOSPHATIDYLINOSITOL 4,5-BISPHOSPHATE 3-KINASE CATALYTIC SUBUNIT ALPHA ISOFORM, PDB entry 3zim): 0.0068 µM (active)

CC(=O)Nc1c(Cl)cc(CNC(N)NC(=O)Cn2ccc3ccccc32)cc1Cl (configuration not stated)
IC50 (protein: Beta_secretase 1 (K75A, E77A mutation), PDB entry 4ivt): 1.01 µM (active)

CC[C@@H]1C(=O)N(C)c2cnc(-c3ccc[nH]3)nc2N1C1CCCC1
IC50 (protein: Serine/threonine-protein kinase PLK2 (C83S, V87T, A119S, A216S, C259A, C291S, L335T mutation), PDB entry 4i5p): 0.377 µM (active)

CC[C@@H]1C(=O)N(C)c2cncnc2N1C1CCCC1
IC50 (protein: Serine/threonine-protein kinase PLK2, PDB entry 4i6b): 1.17 µM (active)

O=C(O)CC(O)(CC(=O)O)C(=O)O
IC50 (protein: Fructose-1,6-bisphosphate aldolase, class II, PDB entry 4to8): 56900 µM (active)

N#C[C@H](Cc1ccc2[nH]ncc2c1)C(N)=O
IC50 (protein: Ribosomal protein S6 kinase alpha-3, PDB entry 4jg6): 0.36 µM (active)

O=C(c1cc(Cc2n[nH]c(=O)c3ccccc23)ccc1F)N1CCN(C(=O)C2C=C2)CC1
IC50 (protein: Tankyrase-2 TNKS2, PDB entry 4tkg): 0.14 µM (active)

C=C[C@H]1CN(CCOc2ccc(OC)c(OC)c2)C(=O)[C@@H]2CCC[C@H]1N2S(=O)(=O)c1cc(Cl)cc(Cl)c1
IC50 (protein: Peptidyl-prolyl cis-trans isomerase FKBP51, PDB entry 4w9q): 0.14 µM (active)

CC[C@H](NC)C(=O)N[C@@H]1C(=O)N2[C@@H](CC[C@@H]1CCNCc1ccccc1)CC[C@H]2C(=O)NC(c1ccccc1)c1ccccc1
IC50 (protein: human cIAP1-BIR3 domain, PDB entry 3oz1): 0.002 µM (active)

CSCC[C@H](NC(=O)[C@H](CC(=O)O)NC(=O)[C@H](CC(C)C)NC(=O)[C@H](Cc1ccccc1)NC(=O)[C@H](CO[P+](O)(O)O)NC(=O)[C@H](CC(=O)O)NC(=O)[C@H](CCSC)NC(=O)[C@@H](N)CCCCN)C(=O)N[C@@H](CCC(N)=O)C(=O)N[C@@H](CC(C)C)C(=O)O
IC50 (protein: HLA class I histocompatibility antigen, PDB entry 3bhb): 0.0034 µM (active)

H-DDDMGFGLFD-OH
IC50 (protein: TSC, PDB entry 2jdl): 0.00037 µM (active)

CC(C)C[C@H](NC(=O)[C@H](C)NC(=O)[C@@H](N)CC(N)=O)C(=O)N[C@@H](CC(C)C)C(=O)N[C@@H](CCCNC(N)N)C(=O)N[C@@H](Cc1ccc(O)cc1)C(=O)N[C@@H](CC(C)C)C(=O)N[C@@H](CC(C)C)C(=O)N[C@@H](CC(=O)O)C(=O)N[C@@H](CCCNC(N)N)C(=O)N[C@@H](CC(=O)O)C(=O)N[C@@H](CC(=O)O)C(=O)O (H-NALL[Orn(CH(NH2)2)]YLLD[Orn(CH(NH2)2)]DD-OH)
IC50 (protein: DHT-bound androgen receptor LBD, PDB entry 3l3z): 13.6 µM (active)

CCCC[C@H](NC(=O)[C@H](C)NC(=O)[C@H](CCC(=O)O)NC(=O)[C@H](Cc1ccccc1)NC[C@H](CC(C)C)NC(=O)[C@@H](NC(=O)[C@@H](N)CCCNC(C)N)C(C)C)C(=O)O (stereo partly drawn) (H-[N(2S-amino-4-Me-pentyl)Phe]([Val-X1])EA[Nle]-OH)
IC50 (protein: Protease (Q7K, D25N, M36V, V82T, I84V mutation), PDB entry 4gzf): 0.0044 µM (active)

COc1c(C(C)(C)C)cc(C2=CCC=NC2=O)c2ncc(N3CC[C@H](CNS(C)(=O)=O)C3)cc12
IC50 (protein: Hepatitis C Virus polymerase NS5B genotype 1b (BK), PDB entry 4mib): 0.0002 µM (active)

COc1cc(-c2ccc3c(c2)OCCN3C)cc(C)c1O
IC50 (protein: Serine/threonine-protein kinase/endoribonuclease IRE1-alpha, PDB entry 4pl4): 5.4 µM (active)

COc1cc(-c2ccc(N3CCOCC3)cc2)cc(C)c1O
IC50 (protein: IRE1-alpha, PDB entry 4pl5): 11 µM (active)

CN1CCC(C=N)(NC(=O)[C@H](CC2CCCCC2)NC(=O)N2CCOCC2)CC1
IC50 (protein: human Cathepsin S, PDB entry 2r9m): 0.0015 µM (active)
